Molecules are shown by their SMILES.

Results on 35 molecules are retold here after PubChem BioAssay.
Also: test concentration not given here.

The nature of the first assay: compound effects on multiple myeloma cell viability – MM1S, calcein-AM fluorescence, 48 h, basal, profiling panel (AID 1165).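 Also: viability of MM1S multiple myeloma cells under basal unstimulated conditions.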 To be noted: higher = more signal.
As to `CC(C)(C)OC(=O)CC[C@]1(C(=O)NCCN2CCOCC2)N=C(c2ccc(OCCCO)cc2)O[C@H]1c1ccccc1N=[N+]=[N-]`, the z-score is -0.603.

Take `CCOC(=O)[C@H]1C/C=C/C[C@H](C(=O)OCC)C(=O)O[C@H]2[C@@H](OC)O[C@H](CO)[C@@H](OC(=O)Nc3ccc(OC)cc3)[C@@H]2OC1=O`: the z-score is -0.465.

As to `O=C1NC(=O)C2C1C=CC(C(O)c1c(F)cccc1Cl)N2Nc1ccccn1` (configuration not stated), the z-score was 0.312.

As to `COc1ccc([Si](C)(C)[C@@H]2[C@@H](CCO)O[C@]3(C(=O)N(Cc4cccc(N5C(=O)c6ccccc6Oc6ccccc65)c4)c4ccccc43)[C@H]2C)cc1`, the z-score was -1.89.

As to `Cc1ccc(S[C@]2(C(=O)NCc3ccccc3)CC(=O)N(C(C)C)[C@@H]2c2ccc(CO)cc2I)cc1`, the z-score is -2.35.

With `CC(C)CCC[C@@H](C)[C@H]1CC[C@@]2(C)C3=C(CC[C@]12C)[C@@]1(C)CC[C@H](OC(=O)c2ccc(Br)cc2)C(C)(C)C1CC3` (some centres not stated), the z-score was 0.109.

For the molecule `NC(=O)N1C(=O)C2C(C1=O)C1C=C(c3ccc(CO)cc3)C2C(C2CC2)N1Cc1sc2ccccc2c1Cl` (configuration not stated), the z-score was -3.27.

With `C=CCN1C(=O)[C@@]2(O[C@@H](CCn3cc([C@H](O)c4ccccc4)nn3)[C@H]([Si](C)(C)c3ccc(OC)cc3)[C@H]2C)c2ccccc21`, the z-score is -2.7.

In the case of `CC1CC/C=C\[C@H]2OC34C=CCN(CCN5CCOCC5)C(=O)[C@H]3N(CCO)C(=O)[C@@H]4C2C(=O)O1` (some centres not stated), the z-score was 0.237.

Consider `C=CCOC(=O)[C@H]1[C@@H]2C(=O)O[C@@H](c3ccccc3)[C@@H](c3ccccc3)N2[C@@H](c2ccc(OCCOC(=O)[C@H]3C[C@H]4C(=O)N[C@@H](Cc5ccccc5)C(=O)N4[C@H]3c3ccc(O)cc3)cc2)[C@]12C(=O)Nc1ccc(I)cc12`, for which the z-score was 0.0161.

On to `COc1ccc(C#Cc2ccc3c(c2)[C@]2(C(=O)N3)[C@H](C(=O)N3CCc4cc(OC)c(OC)cc4C3)[C@H]3C(=O)O[C@H](c4ccccc4)[C@H](c4ccccc4)N3[C@@H]2c2ccc(O)cc2)cc1`, for which the z-score is -0.229.

`O=C1O[C@@H](c2ccccc2)[C@@H](c2ccccc2)N2[C@@H](c3ccccc3OCCO)[C@]3(C(=O)Nc4ccccc43)[C@@H](C(=O)NC[C@H](O)c3ccccc3)[C@H]12`: the z-score was -3.32.

With `C[C@]1(C(=O)NC2CC2)c2ccccc2C(=O)N(Cc2ccc(OC(F)(F)F)cc2)[C@H]1c1ccc(CO)cc1`, the z-score was -0.105.

With `NC(=O)NCC#Cc1ccc2c(c1)[C@]1(C(=O)N2)[C@H](C(=O)Nc2nc3ccccc3s2)[C@H]2C(=O)O[C@H](c3ccccc3)[C@H](c3ccccc3)N2[C@@H]1c1ccc(O)cc1`, the z-score is -0.614.

As to `COc1ccc(CCNC(=O)[C@@]2(Sc3ccc(C)cc3)CC(=O)N(Cc3cc(C(F)(F)F)cc(C(F)(F)F)c3)[C@@H]2c2ccc(CO)cc2I)cc1`, the z-score is -1.46.

For `CN(C)CCCNC(=O)[C@@H]1c2ccccc2C(=O)N(Cc2ccc(OC(F)(F)F)cc2)[C@H]1c1ccc(CO)cc1`, the z-score was 0.584.

For `COCCCNC(=O)[C@@]1(Sc2ccc(C)cc2)CC(=O)N(C2Cc3ccccc3C2)[C@@H]1c1ccc(CO)cc1I`, the z-score is -2.45.

Consider `CCCCC(CC)C(O)C1C=CC2C(=O)N(c3ccccc3)C(=O)C2N1Nc1ccc([N+](=O)[O-])cc1` (configuration not stated), for which the z-score was -0.41.

In the case of `CC(C)C(=C=CC[C@@H](O)c1ccccc1OCCO)C[C@@H](O)COCc1ccccc1`, the z-score was -0.338.

Take `C[C@H]1C2=C3C(CC[C@H]4C(OCc5ccc(F)cc5C(F)(F)F)OC[C@](C)([C@@H]34)N(C(=O)OC(C)(C)C)C2)C2COC(=O)OCC21` (some centres not stated): the z-score is -2.6.

Regarding `CCOC(=CC(=O)OC)CC(O)c1cccc(Cl)c1` (configuration not stated), the z-score was 0.221.

Regarding `COc1cc(OC)c(C(O)C2C=CC3C(=O)N(c4ccccc4)C(=O)C3N2Nc2ccc(C#N)cc2)cc1Br` (configuration not stated), the z-score was -0.475.

As to `CN(C)CCCNC(=O)[C@@H]1c2ccccc2C(=O)N(CC23CC4CC(CC(C4)C2)C3)[C@H]1c1ccc(CO)cc1`, the z-score was -3.75.

For `COc1cc2c(cc1OC)CN(C(=O)[C@H]1[C@@H]3C(=O)O[C@@H](c4ccccc4)[C@@H](c4ccccc4)N3[C@@H](c3ccc(OCCO)cc3)[C@]13C(=O)Nc1ccc(C#CCCO)cc13)CC2`, the z-score was -0.0509.

On to `COCCOC(=O)N1C(=O)[C@@]2(c3cc(C#CC4=CCCCC4)ccc31)[C@H](c1ccccc1OCCO)N1[C@H](c3ccccc3)[C@H](c3ccccc3)OC(=O)[C@H]1[C@@H]2C(=O)N1CCc2cc(OC)c(OC)cc2C1`, for which the z-score is 0.235.

Another assay is described as follows: calcein-AM signal in unstimulated myeloma cells – cell-based, calcein-AM fluorescence, 48 h, PK04 Diversity Set, profiling panel (AID 1166).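 Also: cells grown under basal conditions without added stimulus.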 To be noted: RPMI8226 myeloma viability, higher = more signal.
As to `C=CC[C@@]12N=C(c3ccc(OCCCO)cc3)O[C@@H]1c1ccccc1N(CCS(=O)(=O)c1ccccc1)C2=O`, the z-score was -1.02.

`CN(C)CCCNC(=O)[C@@]1(C)c2ccccc2C(=O)N(Cc2cc(C(F)(F)F)cc(C(F)(F)F)c2)[C@H]1c1ccc(CO)cc1`: the z-score was -2.36.

With `CC(C)NC(=O)[C@@]1(C)c2ccccc2C(=O)N(C(C)C)[C@H]1c1ccc(CO)cc1`, the z-score is 0.0593.

Take `O=C(N1CCCCC1)[C@@]1(Cc2ccccc2)COC(c2ccc(OCCCO)cc2)=N1`: the z-score was -1.77.

In the case of `O=C1C[C@@](C(=O)NCC(F)(F)F)(c2ccc([N+](=O)[O-])cc2)[C@@H](c2ccc(CO)cc2)N1C1CCCCC1`, the z-score is 0.258.

Regarding `O=C1c2ccccc2[C@](Cc2ccccc2I)(C(=O)NCc2ccccc2)[C@H](c2ccc(CO)cc2)N1C1CCCCC1`, the z-score is -1.99.

Turning to `C=CC[C@@]1(C(=O)N2CCCCC2)N=C(c2ccc(OCCCO)cc2)O[C@@H]1c1ccccc1`, the z-score is -1.13.

For the molecule `C=CCOC(=O)[C@@H]1[C@H]2C(=O)O[C@H](c3ccccc3)[C@H](c3ccccc3)N2[C@H](c2ccc(OCCOC(=O)[C@H]3C[C@H]4C(=O)N[C@@H](CCCC[N+](C)(C)C)C(=O)N4[C@H]3c3ccc(O)cc3)cc2)[C@@]12C(=O)Nc1ccc(I)cc12`, the z-score is -0.362.

With `C[C@H]1ON(c2ccc(C(=O)OC(C)(C)C)cc2)[C@@H](c2ccc(O)cc2)[C@@H]1C(=O)N1C(=O)OC[C@@H]1c1ccccc1`, the z-score is -3.02.

For the molecule `Cc1c(NC(=O)/C(C#N)=C/C=C/c2ccccc2[N+](=O)[O-])c(=O)n(-c2ccccc2)n1C`, the z-score is -2.1.

Consider `CC(C)(C)OC(=O)CC[C@]1(C(=O)NCCN2CCOCC2)N=C(c2ccc(OCCCO)cc2)O[C@H]1c1ccccc1N=[N+]=[N-]`, for which the z-score is -0.711.

Turning to `CCOC(=O)[C@H]1C/C=C/C[C@H](C(=O)OCC)C(=O)O[C@H]2[C@@H](OC)O[C@H](CO)[C@@H](OC(=O)Nc3ccc(OC)cc3)[C@@H]2OC1=O`, the z-score is -0.274.

Regarding `O=C1NC(=O)C2C1C=CC(C(O)c1c(F)cccc1Cl)N2Nc1ccccn1` (configuration not stated), the z-score was -0.825.

As to `COc1ccc([Si](C)(C)[C@@H]2[C@@H](CCO)O[C@]3(C(=O)N(Cc4cccc(N5C(=O)c6ccccc6Oc6ccccc65)c4)c4ccccc43)[C@H]2C)cc1`, the z-score was -4.32.

With `Cc1ccc(S[C@]2(C(=O)NCc3ccccc3)CC(=O)N(C(C)C)[C@@H]2c2ccc(CO)cc2I)cc1`, the z-score is -3.15.

In the case of `CC(C)CCC[C@@H](C)[C@H]1CC[C@@]2(C)C3=C(CC[C@]12C)[C@@]1(C)CC[C@H](OC(=O)c2ccc(Br)cc2)C(C)(C)C1CC3` (some centres not stated), the z-score is -0.269.

`NC(=O)N1C(=O)C2C(C1=O)C1C=C(c3ccc(CO)cc3)C2C(C2CC2)N1Cc1sc2ccccc2c1Cl` (configuration not stated): the z-score was -3.61.

For the molecule `C=CCN1C(=O)[C@@]2(O[C@@H](CCn3cc([C@H](O)c4ccccc4)nn3)[C@H]([Si](C)(C)c3ccc(OC)cc3)[C@H]2C)c2ccccc21`, the z-score is -4.27.

With `CC1CC/C=C\[C@H]2OC34C=CCN(CCN5CCOCC5)C(=O)[C@H]3N(CCO)C(=O)[C@@H]4C2C(=O)O1` (some centres not stated), the z-score was 0.143.

With `C=CCOC(=O)[C@H]1[C@@H]2C(=O)O[C@@H](c3ccccc3)[C@@H](c3ccccc3)N2[C@@H](c2ccc(OCCOC(=O)[C@H]3C[C@H]4C(=O)N[C@@H](Cc5ccccc5)C(=O)N4[C@H]3c3ccc(O)cc3)cc2)[C@]12C(=O)Nc1ccc(I)cc12`, the z-score was -0.321.

Turning to `COc1ccc(C#Cc2ccc3c(c2)[C@]2(C(=O)N3)[C@H](C(=O)N3CCc4cc(OC)c(OC)cc4C3)[C@H]3C(=O)O[C@H](c4ccccc4)[C@H](c4ccccc4)N3[C@@H]2c2ccc(O)cc2)cc1`, the z-score was -0.293.

As to `O=C1O[C@@H](c2ccccc2)[C@@H](c2ccccc2)N2[C@@H](c3ccccc3OCCO)[C@]3(C(=O)Nc4ccccc43)[C@@H](C(=O)NC[C@H](O)c3ccccc3)[C@H]12`, the z-score is -4.54.

As for `C[C@]1(C(=O)NC2CC2)c2ccccc2C(=O)N(Cc2ccc(OC(F)(F)F)cc2)[C@H]1c1ccc(CO)cc1`, the z-score is 0.142.

In the case of `NC(=O)NCC#Cc1ccc2c(c1)[C@]1(C(=O)N2)[C@H](C(=O)Nc2nc3ccccc3s2)[C@H]2C(=O)O[C@H](c3ccccc3)[C@H](c3ccccc3)N2[C@@H]1c1ccc(O)cc1`, the z-score is 0.76.

Consider `COc1ccc(CCNC(=O)[C@@]2(Sc3ccc(C)cc3)CC(=O)N(Cc3cc(C(F)(F)F)cc(C(F)(F)F)c3)[C@@H]2c2ccc(CO)cc2I)cc1`, for which the z-score was -1.96.

For the molecule `CN(C)CCCNC(=O)[C@@H]1c2ccccc2C(=O)N(Cc2ccc(OC(F)(F)F)cc2)[C@H]1c1ccc(CO)cc1`, the z-score was -2.39.

For `COCCCNC(=O)[C@@]1(Sc2ccc(C)cc2)CC(=O)N(C2Cc3ccccc3C2)[C@@H]1c1ccc(CO)cc1I`, the z-score is -2.27.

As for `CCCCC(CC)C(O)C1C=CC2C(=O)N(c3ccccc3)C(=O)C2N1Nc1ccc([N+](=O)[O-])cc1` (configuration not stated), the z-score is -1.1.

With `CC(C)C(=C=CC[C@@H](O)c1ccccc1OCCO)C[C@@H](O)COCc1ccccc1`, the z-score was -0.399.

Turning to `C[C@H]1C2=C3C(CC[C@H]4C(OCc5ccc(F)cc5C(F)(F)F)OC[C@](C)([C@@H]34)N(C(=O)OC(C)(C)C)C2)C2COC(=O)OCC21` (some centres not stated), the z-score is -3.96.

In the case of `CCOC(=CC(=O)OC)CC(O)c1cccc(Cl)c1` (configuration not stated), the z-score is -1.15.

For `COc1cc(OC)c(C(O)C2C=CC3C(=O)N(c4ccccc4)C(=O)C3N2Nc2ccc(C#N)cc2)cc1Br` (configuration not stated), the z-score was -0.241.
